What all share (design): scale not given: direction of the effect not stated beside the values
In assay [1] the target is Protein translocase subunit SecA (Escherichia coli (strain K12)) (UniProt P10408). Briefly: Assay to Identify E. coli SecA ATPase Inhibitors. It is filed as functional. The settings on record: 30 µM.
Assay [2] addresses T1, Ubiquitin-activating enzyme e1, putative (Leishmania donovani (strain BPK282A1)) (UniProt E9BSI1).
T1 sequence (whole entry): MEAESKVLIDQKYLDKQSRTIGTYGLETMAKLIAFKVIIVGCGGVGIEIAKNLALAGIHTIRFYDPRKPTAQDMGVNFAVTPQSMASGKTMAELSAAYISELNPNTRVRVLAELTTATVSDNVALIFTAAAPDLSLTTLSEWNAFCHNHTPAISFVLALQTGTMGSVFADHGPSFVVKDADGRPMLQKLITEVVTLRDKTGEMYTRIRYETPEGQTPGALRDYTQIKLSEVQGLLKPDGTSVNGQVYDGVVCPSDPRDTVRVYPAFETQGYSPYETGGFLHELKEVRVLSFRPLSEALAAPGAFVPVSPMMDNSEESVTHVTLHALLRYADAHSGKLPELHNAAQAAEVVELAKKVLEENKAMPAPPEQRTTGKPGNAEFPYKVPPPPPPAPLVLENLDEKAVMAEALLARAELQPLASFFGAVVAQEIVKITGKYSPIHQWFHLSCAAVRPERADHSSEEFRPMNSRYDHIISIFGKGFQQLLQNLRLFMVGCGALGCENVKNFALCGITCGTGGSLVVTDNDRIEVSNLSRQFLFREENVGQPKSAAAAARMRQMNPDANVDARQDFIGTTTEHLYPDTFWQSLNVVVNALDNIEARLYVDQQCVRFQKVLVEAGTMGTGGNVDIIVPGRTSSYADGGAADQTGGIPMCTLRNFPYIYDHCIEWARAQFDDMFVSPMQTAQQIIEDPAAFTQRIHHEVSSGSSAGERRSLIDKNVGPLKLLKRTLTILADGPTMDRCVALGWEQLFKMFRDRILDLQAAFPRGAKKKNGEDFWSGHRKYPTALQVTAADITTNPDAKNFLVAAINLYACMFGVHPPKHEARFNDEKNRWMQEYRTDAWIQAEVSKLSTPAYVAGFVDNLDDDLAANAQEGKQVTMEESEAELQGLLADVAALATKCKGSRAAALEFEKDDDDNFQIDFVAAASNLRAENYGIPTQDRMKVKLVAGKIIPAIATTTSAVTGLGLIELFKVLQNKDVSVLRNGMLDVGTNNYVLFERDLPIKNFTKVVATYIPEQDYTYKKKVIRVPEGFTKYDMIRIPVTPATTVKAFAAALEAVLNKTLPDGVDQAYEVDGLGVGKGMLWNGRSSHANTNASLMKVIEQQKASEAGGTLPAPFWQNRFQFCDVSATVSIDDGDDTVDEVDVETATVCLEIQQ
The assay is described as follows: Leishmania donovani Ubiquitin Activating Enzyme (LdE1). It is filed as functional. The settings on record: 30 µM.

The target in assay [3] is Sialic acid-binding Ig-like lectin 9 (Homo sapiens) (UniProt Q9Y336). The assay is described as follows: Hs-Siglec9 ALPHAscreen SOP 20170721. The note with it: 10 µM. (In Alpha technology, singlet oxygen from a donor bead excites a nearby acceptor bead.)
In a further assay the test system is Trypanosoma cruzi. The assay is described as follows: Trypanosoma cruzi phosphomannomutase and mannose-1-phosphate guanylyltransferase assay. It is filed as functional. The note with it: 10 µM.
Assay [4] concerns the target T2, Arginase-2, mitochondrial (Homo sapiens) (UniProt P78540).
T2 sequence (whole entry): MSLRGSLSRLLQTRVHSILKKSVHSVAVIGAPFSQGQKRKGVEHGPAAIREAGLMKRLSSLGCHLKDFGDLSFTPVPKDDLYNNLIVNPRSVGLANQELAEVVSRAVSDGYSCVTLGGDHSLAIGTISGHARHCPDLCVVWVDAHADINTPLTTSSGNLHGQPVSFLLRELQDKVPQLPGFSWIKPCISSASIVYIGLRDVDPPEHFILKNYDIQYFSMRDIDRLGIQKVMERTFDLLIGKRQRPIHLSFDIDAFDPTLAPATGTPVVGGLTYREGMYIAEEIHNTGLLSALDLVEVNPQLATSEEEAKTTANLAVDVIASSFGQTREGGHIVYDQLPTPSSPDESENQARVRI
The assay is described as follows: in vitro enzyme assay to detect the production of urea directly proportional to the activity of Arginase II. Note: in the data most compounds retested in dose-response had high values. Type of assay: functional. The note with it: 33.3 µM.

Assay [5] has as its target T3, Proteasome subunit beta (Trypanosoma cruzi) (UniProt O96673).
T3 sequence (whole entry): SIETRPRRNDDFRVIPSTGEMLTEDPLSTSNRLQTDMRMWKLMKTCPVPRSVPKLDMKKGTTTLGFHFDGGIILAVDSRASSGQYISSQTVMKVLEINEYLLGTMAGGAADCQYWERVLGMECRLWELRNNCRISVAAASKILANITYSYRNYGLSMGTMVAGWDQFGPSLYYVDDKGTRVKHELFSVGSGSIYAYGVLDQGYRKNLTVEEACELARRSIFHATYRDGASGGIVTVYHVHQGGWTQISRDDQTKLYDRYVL
Briefly: Trypanosoma cruzi proteasome chymotrypsin-like activity (TcProtChymo) assay. Note: in the data most compounds retested in dose-response had high values. The note with it: 9.37 µM. Type of assay: functional.

Another assay is filed under the species Homo sapiens. The assay is described as follows: To identify inhibition of the IFN signalling (Jak-Stat) pathway via expression of an eGFP reporter gene under the control of an IFN-stimulated response element (ISRE) containing MxA promoter. The note with it: 30 µM. It is filed as functional. For orientation: Reporter assays use an easily measured gene product as a stand-in for the process of interest.

Assay [6] has as its target T4, Tyrosyl-tRNA synthetase, putative (Trypanosoma cruzi (strain CL Brener)) (UniProt Q4DSP6).
T4 sequence (whole entry): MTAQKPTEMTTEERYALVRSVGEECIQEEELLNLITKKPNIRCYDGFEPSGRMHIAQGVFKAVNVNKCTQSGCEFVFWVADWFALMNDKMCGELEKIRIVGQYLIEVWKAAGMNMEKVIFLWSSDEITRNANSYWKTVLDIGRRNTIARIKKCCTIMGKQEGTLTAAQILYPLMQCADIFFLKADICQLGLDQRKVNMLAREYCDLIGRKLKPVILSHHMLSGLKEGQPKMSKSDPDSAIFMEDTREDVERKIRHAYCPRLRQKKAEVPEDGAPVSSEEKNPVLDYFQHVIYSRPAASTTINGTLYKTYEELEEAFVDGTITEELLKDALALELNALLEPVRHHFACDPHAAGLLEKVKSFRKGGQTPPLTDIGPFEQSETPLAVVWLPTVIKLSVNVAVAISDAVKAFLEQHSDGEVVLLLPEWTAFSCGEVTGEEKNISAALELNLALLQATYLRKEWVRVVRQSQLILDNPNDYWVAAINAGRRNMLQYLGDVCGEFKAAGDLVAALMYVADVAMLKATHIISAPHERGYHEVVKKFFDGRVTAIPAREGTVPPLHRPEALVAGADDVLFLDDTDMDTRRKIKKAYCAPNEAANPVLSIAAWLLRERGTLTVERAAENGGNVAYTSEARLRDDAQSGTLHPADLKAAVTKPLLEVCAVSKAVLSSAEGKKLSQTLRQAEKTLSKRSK
The assay is described as follows: Trypanosoma cruzi tyrosyl tRNA synthetase (TcYRS) _High Tyrosine SOP. Note: in the data most compounds retested in dose-response had high values. The note with it: 30 µM. It is filed as functional.

The target in assay [7] is T4, Tyrosyl-tRNA synthetase, putative (Trypanosoma cruzi (strain CL Brener)). The assay is described as follows: Trypanosoma cruzi tyrosyl tRNA synthetase (TcYRS) SOP. It is filed as functional. The settings on record: 30 µM.
Assay [8] has as its target Chromo domain-containing protein 1 (Saccharomyces cerevisiae (strain ATCC 204508 / S288c) (Baker's yeast)) (UniProt P32657). The assay is described as follows: ScCHD-1 Enzyme Inhibition Assay. Note: in the data most compounds retested in dose-response had high values. Type of assay: functional. The settings on record: 30 µM.

For part of these data: Potency and affinity values are given separately.

Chain of Sialic acid-binding Ig-like lectin 9 (Homo sapiens) (Q9Y336 whole entry): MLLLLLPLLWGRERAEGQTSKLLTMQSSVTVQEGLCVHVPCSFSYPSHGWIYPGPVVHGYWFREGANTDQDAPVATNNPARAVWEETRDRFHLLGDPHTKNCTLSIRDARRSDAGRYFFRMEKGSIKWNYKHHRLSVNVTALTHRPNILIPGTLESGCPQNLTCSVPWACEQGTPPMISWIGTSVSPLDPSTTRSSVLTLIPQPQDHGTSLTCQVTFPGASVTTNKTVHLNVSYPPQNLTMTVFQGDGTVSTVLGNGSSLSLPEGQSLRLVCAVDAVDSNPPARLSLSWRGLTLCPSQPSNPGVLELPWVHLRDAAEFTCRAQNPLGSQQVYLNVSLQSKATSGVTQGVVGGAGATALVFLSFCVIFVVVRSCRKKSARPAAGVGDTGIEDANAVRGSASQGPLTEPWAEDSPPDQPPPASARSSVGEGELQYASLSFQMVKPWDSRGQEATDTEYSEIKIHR
Chain of Protein translocase subunit SecA (Escherichia coli (strain K12)) (P10408 whole entry): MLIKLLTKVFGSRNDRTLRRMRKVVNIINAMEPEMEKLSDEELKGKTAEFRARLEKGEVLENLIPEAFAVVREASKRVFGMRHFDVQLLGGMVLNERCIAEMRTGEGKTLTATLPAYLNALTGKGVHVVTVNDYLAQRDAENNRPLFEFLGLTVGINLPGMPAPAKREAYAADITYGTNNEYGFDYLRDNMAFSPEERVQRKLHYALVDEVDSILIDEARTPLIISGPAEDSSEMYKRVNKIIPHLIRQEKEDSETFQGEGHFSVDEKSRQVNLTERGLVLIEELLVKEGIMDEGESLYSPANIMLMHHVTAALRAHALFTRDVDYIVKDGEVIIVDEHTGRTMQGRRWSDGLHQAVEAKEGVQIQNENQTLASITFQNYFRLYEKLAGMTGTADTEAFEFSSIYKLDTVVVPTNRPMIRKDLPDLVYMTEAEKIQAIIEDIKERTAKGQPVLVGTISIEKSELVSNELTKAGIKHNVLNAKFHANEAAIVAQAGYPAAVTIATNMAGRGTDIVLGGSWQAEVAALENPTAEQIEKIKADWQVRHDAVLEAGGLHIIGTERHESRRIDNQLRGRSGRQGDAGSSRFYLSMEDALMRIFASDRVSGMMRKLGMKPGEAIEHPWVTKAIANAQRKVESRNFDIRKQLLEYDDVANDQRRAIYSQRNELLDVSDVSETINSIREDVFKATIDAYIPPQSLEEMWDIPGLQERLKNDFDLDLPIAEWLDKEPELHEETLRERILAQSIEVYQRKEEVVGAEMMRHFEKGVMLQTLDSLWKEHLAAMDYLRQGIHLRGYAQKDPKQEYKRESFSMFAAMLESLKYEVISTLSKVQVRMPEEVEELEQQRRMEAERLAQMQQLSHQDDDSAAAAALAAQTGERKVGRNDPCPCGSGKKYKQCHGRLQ
Chain of Chromo domain-containing protein 1 (Saccharomyces cerevisiae (strain ATCC 204508 / S288c) (Baker's yeast)) (P32657 whole entry, the tested form may be a part): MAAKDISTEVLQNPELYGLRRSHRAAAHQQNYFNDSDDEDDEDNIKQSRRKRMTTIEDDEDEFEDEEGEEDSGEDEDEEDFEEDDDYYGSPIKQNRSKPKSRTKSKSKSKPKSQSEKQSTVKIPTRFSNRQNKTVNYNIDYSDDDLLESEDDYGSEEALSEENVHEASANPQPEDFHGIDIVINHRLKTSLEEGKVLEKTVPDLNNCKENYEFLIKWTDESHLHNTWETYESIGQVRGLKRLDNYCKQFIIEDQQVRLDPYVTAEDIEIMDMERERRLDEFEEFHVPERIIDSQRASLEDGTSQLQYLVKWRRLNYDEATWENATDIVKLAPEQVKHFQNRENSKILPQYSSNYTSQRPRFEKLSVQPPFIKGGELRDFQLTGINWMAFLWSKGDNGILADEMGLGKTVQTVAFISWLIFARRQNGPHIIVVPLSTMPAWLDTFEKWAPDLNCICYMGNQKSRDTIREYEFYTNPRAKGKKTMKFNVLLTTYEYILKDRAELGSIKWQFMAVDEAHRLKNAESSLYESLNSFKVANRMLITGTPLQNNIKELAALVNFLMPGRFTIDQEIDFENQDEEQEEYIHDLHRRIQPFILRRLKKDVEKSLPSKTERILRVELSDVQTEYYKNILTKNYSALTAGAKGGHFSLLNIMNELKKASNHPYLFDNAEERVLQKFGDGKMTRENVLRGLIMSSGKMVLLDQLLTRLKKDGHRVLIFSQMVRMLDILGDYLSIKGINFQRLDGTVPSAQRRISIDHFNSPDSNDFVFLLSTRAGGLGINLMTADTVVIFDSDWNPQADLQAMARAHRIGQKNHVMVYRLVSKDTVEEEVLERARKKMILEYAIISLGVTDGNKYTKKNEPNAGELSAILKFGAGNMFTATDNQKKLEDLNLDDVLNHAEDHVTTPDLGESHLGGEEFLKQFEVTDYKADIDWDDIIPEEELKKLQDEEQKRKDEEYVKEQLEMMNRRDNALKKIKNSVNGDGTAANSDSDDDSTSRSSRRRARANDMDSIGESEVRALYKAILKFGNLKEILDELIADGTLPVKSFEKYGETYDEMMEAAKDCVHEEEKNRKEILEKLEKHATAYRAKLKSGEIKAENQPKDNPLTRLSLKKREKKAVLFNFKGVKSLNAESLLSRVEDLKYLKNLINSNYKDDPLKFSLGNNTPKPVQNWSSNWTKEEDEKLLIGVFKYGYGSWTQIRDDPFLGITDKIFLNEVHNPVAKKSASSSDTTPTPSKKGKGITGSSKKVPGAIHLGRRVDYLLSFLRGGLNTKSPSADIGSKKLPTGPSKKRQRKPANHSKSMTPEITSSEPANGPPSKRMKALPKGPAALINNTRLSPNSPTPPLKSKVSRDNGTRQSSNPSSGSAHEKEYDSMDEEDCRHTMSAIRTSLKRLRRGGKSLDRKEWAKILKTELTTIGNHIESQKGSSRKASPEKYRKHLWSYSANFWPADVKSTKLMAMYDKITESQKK

Turning to `Cc1nc(N2CCCC2)nc2c1CN(C(=O)N1CCOCC1)CC2`, the Percent Effect in [1] was -4.38%; in assay [2], 14.3%; in assay [3], 1.78%; in the assay on Trypanosoma cruzi, 0.75%; in [4], 3.2%; in assay [5], 15.9%. Also, the Percent Effect in the assay listed under Homo sapiens is 1.81%; in assay [6], 10.6%; in assay [7], 15%; in [8], -9.99%.
As for `CN(C)CC(=O)N1C[C@H]2CCC[C@@]2(COc2ccccn2)C1`, the Percent Effect in assay [1] was -8.78%; in [2], 1.3%; in assay [3], 1.97%; in the assay with Trypanosoma cruzi it was -2.82%; in assay [4], -4.86%; in assay [5], 11.9%. Moreover, the Percent Effect was 7.53% in the assay listed under Homo sapiens, -0.526% in [6], 5.13% in [7] and -0.114% in assay [8].
Consider `Cc1cc(NC(=O)NCC2CCOC2)no1` (stereo not given), for which the Percent Effect in assay [1] is 0.735%; in [2], 10.7%; in [3], 0.0318%; in the assay with Trypanosoma cruzi, -6.63%; in assay [4] it was 9.76%; in assay [5] it was 5%. Further, the Percent Effect in the assay listed under Homo sapiens is 5.61%; in [6], 4.74%; in [7], 7.69%; in assay [8] it was -11.3%.
For `Cc1cnn(CC2CCCCN2C(=O)c2cc(Cl)c[nH]2)c1` (stereo not given), the Percent Effect is -3.19% in assay [1]; 20.8% in assay [2]; 10.9% in [3]; 6.53% in the assay with Trypanosoma cruzi; -5.53% in [4]; 6.67% in [5]. In addition, the Percent Effect in the assay filed under Homo sapiens was 15.7%; in [6], 5.88%; in [7], 23.5%; in assay [8], -9.18%.
With `CC(C)c1cc(NC(=O)CN2CCC(N3CCCCC3)CC2)on1`, the Percent Effect in assay [1] is -2.28%; in [2], 20.8%; in [3], 11.8%; in the assay on Trypanosoma cruzi it was 6.53%; in assay [4], -1.43%; in assay [5] it was 9.3%. Further, the Percent Effect is -6.15% in the assay listed under Homo sapiens, 11.8% in assay [6], 32.9% in assay [7] and -5.62% in [8].
Turning to `Cn1cccc1-c1cc(C(=O)N2CCCC2c2cccnc2)[nH]n1` (stereo not given), the Percent Effect in assay [1] was -6.61%; in [2], 18.9%; in assay [3], 15.5%; in the assay with Trypanosoma cruzi, 5.72%; in assay [4], 5.94%; in assay [5] it was 16.6%. Also, the Percent Effect in the assay filed under Homo sapiens was 5.26%; in [6] it was 4.79%; in assay [7] it was 17.1%; in assay [8] it was -2.92%.
Turning to `O=C(c1ccnnc1)N1CCC2(CC1)CC(N1CCOCC1)C2`, the Percent Effect was 0.141% in [1]; 14.3% in assay [2]; -2.15% in assay [3]; -2.25% in the assay with Trypanosoma cruzi; 5.48% in assay [4]; 13.8% in assay [5]. In addition, the Percent Effect is 22.2% in the assay listed under Homo sapiens, 4.83% in assay [6], 2.5% in assay [7] and -8.83% in assay [8].
For `Fc1cnc(N2CCOCC3(CCCN(c4nncs4)C3)C2)nc1` (stereo not given), the Percent Effect in assay [1] was -8.43%; in [2], 6.49%; in [3], -1.88%; in the assay with Trypanosoma cruzi, -2.63%; in assay [4], -5.26%; in assay [5], 10.5%. Further, the Percent Effect in the assay filed under Homo sapiens is -23.8%; in assay [6] it was 1.58%; in assay [7], 7.69%; in assay [8] it was 0.128%.
Consider `COc1ccc(C[C@H]2CN(C(=O)c3ccncc3)CC[C@@H]2OC)cc1`, for which the Percent Effect was -3.87% in assay [1]; 11.7% in assay [2]; 0.155% in assay [3]; -6.57% in the assay with Trypanosoma cruzi; -11.4% in [4]; 6.61% in assay [5]. For the same molecule, the Percent Effect in the assay listed under Homo sapiens was 11.4%; in assay [6], -2.9%; in [7] it was -2.5%; in assay [8], -10.3%.
For `O=c1c2ccccc2nc2n1C(CSc1ccc(Cl)cc1Cl)CN2` (stereo not given), the Percent Effect in assay [1] was -1.78%; in [2], 19.5%; in assay [3], -1.05%; with Trypanosoma cruzi, -1.31%; in assay [4], 5.94%; in assay [5] it was 13.3%. Further, the Percent Effect in the assay listed under Homo sapiens is 32.9%; in assay [6], 1.93%; in assay [7], 10%; in [8], -2.41%.
As to `CNC(=O)[C@@H]1C[C@H]2CN(Cc3ccco3)C[C@H]2N1C`, the Percent Effect in assay [1] was -3.02%; in [2], -27.3%; in [3], -0.86%; with Trypanosoma cruzi, -3.19%; in assay [4] it was 4.11%; in assay [5] it was 16.7%. The Percent Effect is -13.8% in the assay filed under Homo sapiens, 9.66% in [6], 12.5% in assay [7] and -2.19% in [8].
Take `COC1CCCN(Cc2nc(Cc3ccccc3F)no2)C1` (stereo not given): the Percent Effect was -7.36% in [1]; -5.41% in [2]; 1.17% in [3]; 2.04% with Trypanosoma cruzi; 1.75% in [4]; 1.71% in assay [5]. In addition, the Percent Effect in the assay listed under Homo sapiens came out at 3.24%; in assay [6] it was 5.85%; in assay [7], 14.6%; in assay [8], 0.44%.
